{
  "source": "the supplement of paper PMC3545927",
  "target": "furin, P09958",
  "sequence (P09958 whole entry, the tested form may be a part)": "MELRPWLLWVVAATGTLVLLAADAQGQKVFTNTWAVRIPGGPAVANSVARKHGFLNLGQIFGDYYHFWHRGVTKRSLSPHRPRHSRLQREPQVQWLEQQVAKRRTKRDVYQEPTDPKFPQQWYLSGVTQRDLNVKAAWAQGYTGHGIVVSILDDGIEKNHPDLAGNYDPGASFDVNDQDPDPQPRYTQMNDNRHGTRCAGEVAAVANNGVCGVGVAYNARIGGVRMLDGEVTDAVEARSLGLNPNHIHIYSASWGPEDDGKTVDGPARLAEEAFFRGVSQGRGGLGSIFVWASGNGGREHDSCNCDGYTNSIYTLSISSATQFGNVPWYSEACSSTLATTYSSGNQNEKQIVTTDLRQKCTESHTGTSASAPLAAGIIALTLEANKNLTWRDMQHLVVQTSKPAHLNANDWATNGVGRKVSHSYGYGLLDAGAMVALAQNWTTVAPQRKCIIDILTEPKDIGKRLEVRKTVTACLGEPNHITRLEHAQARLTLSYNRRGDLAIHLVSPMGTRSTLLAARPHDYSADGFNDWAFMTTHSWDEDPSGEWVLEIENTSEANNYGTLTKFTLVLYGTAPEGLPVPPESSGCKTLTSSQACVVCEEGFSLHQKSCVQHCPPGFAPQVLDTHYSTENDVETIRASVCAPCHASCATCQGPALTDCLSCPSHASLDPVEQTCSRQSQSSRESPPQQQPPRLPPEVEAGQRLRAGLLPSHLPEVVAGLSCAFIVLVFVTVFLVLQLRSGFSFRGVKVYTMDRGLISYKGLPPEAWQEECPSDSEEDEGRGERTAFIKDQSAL",
  "experiment": "furin cleavage Z-score vs untreated control; higher = more cleavage, active = 3.5 or more, inactive = 1 or less, 8 variable residues between constant flanks",
  "method_in_brief": "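Read counts from sequencing released DNA gave abundance for each bead-bound 8-mer peptide–cDNA fusion cut by purified furin over 7.5, 15 or 30 min. The cleavage Z-score compares log counts with furin-free reactions after lowess adjustment and median absolute deviation scaling.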",
  "note": "The list shows a part of the results. The hit rate among all sequences tested is not known here.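 Note: purified furin at 1:10 enzyme:substrate in 50 mM HEPES pH 7.5.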",
  "data": [
    {"sequence": "CARKAKEEGTAGNASASA", "note": "[FS-2957]", "values": [
      {"measurement": "furin cleavage Z-score", "setting": "7.5 min", "result": "-0.545 (inactive)"},
      {"measurement": "furin cleavage Z-score", "setting": "15 min", "result": 1.07},
      {"measurement": "furin cleavage Z-score", "setting": "30 min", "result": "-0.377 (inactive)"}
    ]},
    {"sequence": "CARKARALGTAGNASASA", "note": "[FS-2034]", "values": [
      {"measurement": "furin cleavage Z-score", "setting": "7.5 min", "result": "7.98 (active)"},
      {"measurement": "furin cleavage Z-score", "setting": "15 min", "result": "9.85 (active)"},
      {"measurement": "furin cleavage Z-score", "setting": "30 min", "result": "7.74 (active)"}
    ]},
    {"sequence": "CARARRQLGTAGNASASA", "note": "[FS-3184]", "values": [
      {"measurement": "furin cleavage Z-score", "setting": "7.5 min", "result": "4.41 (active)"},
      {"measurement": "furin cleavage Z-score", "setting": "15 min", "result": "5.24 (active)"},
      {"measurement": "furin cleavage Z-score", "setting": "30 min", "result": "4.88 (active)"}
    ]},
    {"sequence": "CAEVNCHRPSAGNASASA", "note": "[HC2361]", "values": [
      {"measurement": "furin cleavage Z-score", "setting": "7.5 min", "result": 1.09},
      {"measurement": "furin cleavage Z-score", "setting": "15 min", "result": 1.04},
      {"measurement": "furin cleavage Z-score", "setting": "30 min", "result": "-0.207 (inactive)"}
    ]},
    {"sequence": "CAPFDLLDFNAGNASASA", "note": "[CS3]", "values": [
      {"measurement": "furin cleavage Z-score", "setting": "7.5 min", "result": "-0.762 (inactive)"},
      {"measurement": "furin cleavage Z-score", "setting": "15 min", "result": "-0.626 (inactive)"},
      {"measurement": "furin cleavage Z-score", "setting": "30 min", "result": "-1.52 (inactive)"}
    ]},
    {"sequence": "CAMREVPCHRAGNASASA", "note": "[HC2426]", "values": [
      {"measurement": "furin cleavage Z-score", "setting": "7.5 min", "result": "-1.33 (inactive)"},
      {"measurement": "furin cleavage Z-score", "setting": "15 min", "result": "-0.795 (inactive)"},
      {"measurement": "furin cleavage Z-score", "setting": "30 min", "result": "-0.936 (inactive)"}
    ]},
    {"sequence": "CAARARHRKNAGNASASA", "note": "[FS-1512]", "values": [
      {"measurement": "furin cleavage Z-score", "setting": "7.5 min", "result": 3.46},
      {"measurement": "furin cleavage Z-score", "setting": "15 min", "result": "4.75 (active)"},
      {"measurement": "furin cleavage Z-score", "setting": "30 min", "result": "6.6 (active)"}
    ]},
    {"sequence": "CAARARNKREAGNASASA", "note": "[FS-217]", "values": [
      {"measurement": "furin cleavage Z-score", "setting": "7.5 min", "result": "9.23 (active)"},
      {"measurement": "furin cleavage Z-score", "setting": "15 min", "result": "10.8 (active)"},
      {"measurement": "furin cleavage Z-score", "setting": "30 min", "result": "7.52 (active)"}
    ]},
    {"sequence": "CARKKKHRKNAGNASASA", "note": "[FS-2265]", "values": [
      {"measurement": "furin cleavage Z-score", "setting": "7.5 min", "result": "0.00727 (inactive)"},
      {"measurement": "furin cleavage Z-score", "setting": "15 min", "result": "-0.00103 (inactive)"},
      {"measurement": "furin cleavage Z-score", "setting": "30 min", "result": "-1.45 (inactive)"}
    ]},
    {"sequence": "CAARAQAPPPAGNASASA", "note": "[HC958]", "values": [
      {"measurement": "furin cleavage Z-score", "setting": "7.5 min", "result": "-1.14 (inactive)"},
      {"measurement": "furin cleavage Z-score", "setting": "15 min", "result": "-1.1 (inactive)"},
      {"measurement": "furin cleavage Z-score", "setting": "30 min", "result": "-1.17 (inactive)"}
    ]},
    {"sequence": "CAARAAWETAAGNASASA", "note": "[HC1567]", "values": [
      {"measurement": "furin cleavage Z-score", "setting": "7.5 min", "result": 1.07},
      {"measurement": "furin cleavage Z-score", "setting": "15 min", "result": "0.154 (inactive)"},
      {"measurement": "furin cleavage Z-score", "setting": "30 min", "result": "-0.51 (inactive)"}
    ]},
    {"sequence": "CANQRRNKREAGNASASA", "note": "[FS-279]", "values": [
      {"measurement": "furin cleavage Z-score", "setting": "7.5 min", "result": "13.2 (active)"},
      {"measurement": "furin cleavage Z-score", "setting": "15 min", "result": "11.8 (active)"},
      {"measurement": "furin cleavage Z-score", "setting": "30 min", "result": "8.6 (active)"}
    ]},
    {"sequence": "CAEGCGWAGWAGNASASA", "note": "[HC205]", "values": [
      {"measurement": "furin cleavage Z-score", "setting": "7.5 min", "result": "-0.871 (inactive)"},
      {"measurement": "furin cleavage Z-score", "setting": "15 min", "result": 1.45},
      {"measurement": "furin cleavage Z-score", "setting": "30 min", "result": "-1.04 (inactive)"}
    ]},
    {"sequence": "CATESDIRTEAGNASASA", "note": "[HC1485]", "values": [
      {"measurement": "furin cleavage Z-score", "setting": "7.5 min", "result": "-0.326 (inactive)"},
      {"measurement": "furin cleavage Z-score", "setting": "15 min", "result": "-0.524 (inactive)"},
      {"measurement": "furin cleavage Z-score", "setting": "30 min", "result": "-0.55 (inactive)"}
    ]},
    {"sequence": "CAVVCCSMSRAGNASASA", "note": "[HC2093]", "values": [
      {"measurement": "furin cleavage Z-score", "setting": "7.5 min", "result": "0.591 (inactive)"},
      {"measurement": "furin cleavage Z-score", "setting": "15 min", "result": 1.03},
      {"measurement": "furin cleavage Z-score", "setting": "30 min", "result": "0.426 (inactive)"}
    ]},
    {"sequence": "CARWKRTQSQAGNASASA", "note": "[FS-2845]", "values": [
      {"measurement": "furin cleavage Z-score", "setting": "7.5 min", "result": "-0.543 (inactive)"},
      {"measurement": "furin cleavage Z-score", "setting": "15 min", "result": 1.6},
      {"measurement": "furin cleavage Z-score", "setting": "30 min", "result": 1.76}
    ]},
    {"sequence": "CARWKRQNFHAGNASASA", "note": "[FS-2471]", "values": [
      {"measurement": "furin cleavage Z-score", "setting": "7.5 min", "result": 1.47},
      {"measurement": "furin cleavage Z-score", "setting": "15 min", "result": "0.449 (inactive)"},
      {"measurement": "furin cleavage Z-score", "setting": "30 min", "result": 3.01}
    ]},
    {"sequence": "CARWKRYRRWAGNASASA", "note": "[FS-1077]", "values": [
      {"measurement": "furin cleavage Z-score", "setting": "7.5 min", "result": "10.1 (active)"},
      {"measurement": "furin cleavage Z-score", "setting": "15 min", "result": "12.1 (active)"},
      {"measurement": "furin cleavage Z-score", "setting": "30 min", "result": "10.9 (active)"}
    ]},
    {"sequence": "CARWGRYEGGAGNASASA", "note": "[FS-2844]", "values": [
      {"measurement": "furin cleavage Z-score", "setting": "7.5 min", "result": "-0.438 (inactive)"},
      {"measurement": "furin cleavage Z-score", "setting": "15 min", "result": "-2.78 (inactive)"},
      {"measurement": "furin cleavage Z-score", "setting": "30 min", "result": "-1.36 (inactive)"}
    ]},
    {"sequence": "CARWKRYQRSAGNASASA", "note": "[FS-142]", "values": [
      {"measurement": "furin cleavage Z-score", "setting": "7.5 min", "result": "9.87 (active)"},
      {"measurement": "furin cleavage Z-score", "setting": "15 min", "result": "10.7 (active)"},
      {"measurement": "furin cleavage Z-score", "setting": "30 min", "result": "9.68 (active)"}
    ]},
    {"sequence": "CARWKRTQRHAGNASASA", "note": "[FS-2623]", "values": [
      {"measurement": "furin cleavage Z-score", "setting": "7.5 min", "result": "8.7 (active)"},
      {"measurement": "furin cleavage Z-score", "setting": "15 min", "result": "11.5 (active)"},
      {"measurement": "furin cleavage Z-score", "setting": "30 min", "result": "8.86 (active)"}
    ]},
    {"sequence": "CALVVLATATAGNASASA", "note": "[HC832]", "values": [
      {"measurement": "furin cleavage Z-score", "setting": "7.5 min", "result": 1.79},
      {"measurement": "furin cleavage Z-score", "setting": "15 min", "result": 1.59},
      {"measurement": "furin cleavage Z-score", "setting": "30 min", "result": "0.476 (inactive)"}
    ]},
    {"sequence": "CAREECSQHLAGNASASA", "note": "[HC1673]", "values": [
      {"measurement": "furin cleavage Z-score", "setting": "7.5 min", "result": 1.67},
      {"measurement": "furin cleavage Z-score", "setting": "15 min", "result": 1.9},
      {"measurement": "furin cleavage Z-score", "setting": "30 min", "result": "0.967 (inactive)"}
    ]},
    {"sequence": "CANDIREKREAGNASASA", "note": "[FS-179]", "values": [
      {"measurement": "furin cleavage Z-score", "setting": "7.5 min", "result": "3.92 (active)"},
      {"measurement": "furin cleavage Z-score", "setting": "15 min", "result": "4.37 (active)"},
      {"measurement": "furin cleavage Z-score", "setting": "30 min", "result": "4.65 (active)"}
    ]},
    {"sequence": "CAEERREKREAGNASASA", "note": "[FS-905]", "values": [
      {"measurement": "furin cleavage Z-score", "setting": "7.5 min", "result": "4.27 (active)"},
      {"measurement": "furin cleavage Z-score", "setting": "15 min", "result": "4.96 (active)"},
      {"measurement": "furin cleavage Z-score", "setting": "30 min", "result": "6.98 (active)"}
    ]},
    {"sequence": "CAWARRHKREAGNASASA", "note": "[FS-1502]", "values": [
      {"measurement": "furin cleavage Z-score", "setting": "7.5 min", "result": "10.7 (active)"},
      {"measurement": "furin cleavage Z-score", "setting": "15 min", "result": "9.83 (active)"},
      {"measurement": "furin cleavage Z-score", "setting": "30 min", "result": "7.82 (active)"}
    ]},
    {"sequence": "CANKARLKKIAGNASASA", "note": "[FS-694]", "values": [
      {"measurement": "furin cleavage Z-score", "setting": "7.5 min", "result": "-0.0765 (inactive)"},
      {"measurement": "furin cleavage Z-score", "setting": "15 min", "result": "-1.98 (inactive)"},
      {"measurement": "furin cleavage Z-score", "setting": "30 min", "result": "-2.55 (inactive)"}
    ]}
  ]
}
